Data: PubChem BioAssay (Tox21)
Values joined by “and” are separate entries in the source; they are usually repeats but may differ in a detail not shown here. Identical values can stand only once. Records with an inconclusive call do not appear. A call without a number means that no potency is given here. Values without a mark were called inactive. Active and inactive are the calls of the source. Calls follow the shape of the dose curve; as a rule, active = well fitted cell-killing curve with a large enough effect in the repeat runs; inconclusive = weak or mixed curves, or effect the other way; inactive = flat fitted curve, though single readings scatter.

Assay: qHTS assay to identify small molecule agonists of the constitutive androstane receptor (CAR) signaling pathway - cell viability counter screen (AID 1224836); also: nearly all actives have a fitted effect of over 45% in size
Conditions: HepG2-CYP2B6-hCAR viability, CellTiter-Fluor, 23 h, PK11195 added to every well; series mostly up to 92.4 µM
Excerpt: U.S. Tox21 Program National Center for Advancing Translational Sciences [NCATS] NIH Chemical Genomics Center [NCGC] U.S. Environmental Protection Agency [EPA] National Institutes of Environmental Health Sciences [NIEHS] National Toxicology Program [NTP] U.S. Food and Drug Administration [FDA] Tox21 Assay Overview: The constitutive androstane receptor (CAR) is a nuclear receptor which regulates multiple drug metabolizing enzymes (DMEs) and transporters. Activating CAR will generally increase the transcription and subsequent translation of CYP2B6 and CYP3A4. These two DMEs represent about 50% of the drug metabolizing potential in the body. […] Recently, there have also been studies performed indicating CARs role in energy metabolism and cancer therapy. Therefore, inducing CARs activity could have a potential effect on diabetes and cancer. Identifying environmental toxins and compounds which modulate CAR, through the use of the Tox21 10K compound collection, will be an important step in determining the toxicity and potential therapeutic effects these factors will have on the human body. To differentiate true CAR agonists from cytotoxic substances, the assay is multiplexed with a cell viability assay.
Tox21 Assay Protocol Summary: A double-stable (hCAR and CYP2B6-2.2kb) transfected cell line, derived from human hepatoma (HepG2) cells, was utilized for the duration of the quantitative high-throughput screens. The HepG2-CYP2B6-hCAR cells were dispensed at 2500 cells/4 uL/well in 1536-well white solid bottom plates using a Multidrop Combi. After the assay plates were incubated at 37 C/5% CO2 for 4 hrs, 23 nL of compounds at 15 concentrations (from 5-48 columns) or positive control (from 1 to 4 columns) were transferred to the assay plates using a Pintool station. One uL of PK11195 (final concentration = 0.75 uM) was added, using a Flying Reagent Dispenser, inside each well. After a 23 hr incubation period at 37 C/5% CO2, 1 uL of CellTiter-Fluor reagent was added into each well of the assay plates using a Flying Reagent Dispenser. The fluorescence intensity in the plates was then measured using a ViewLux plate reader.
Potency is read from the fitted curve at half-maximal effect.

Row | SMILES | Potency | viability change, negative = cytotoxic
1 | O=C(O)CCc1ccccc1 | inactive | –
2 | c1cc(C(c2ccc(OCC3CO3)cc2)C(c2ccc(OCC3CO3)cc2)c2ccc(OCC3CO3)cc2)ccc1OCC1CO1 (stereo not given) | inactive | –
3 | CCCCC/C=C/CC1CC(=O)OC1=O (stereo not given) | inactive | –
4 | C/C=C/c1ccc(OCC)c(O)c1 | inactive | –
5 | O=S(=O)(O)c1ccc2nc(-c3ccccc3)[nH]c2c1 | inactive | –
6 | CC(=O)OCCOCCOCCOC(C)=O | inactive | –
7 | CC[C@]1(O)C[C@@H]2CN(CCc3c([nH]c4ccccc34)[C@@](C(=O)OC)(c3cc4c(cc3OC)N(C)[C@H]3[C@@](O)(C(=O)OC)[C@H](OC(C)=O)[C@]5(CC)C=CCN6CC[C@]43[C@@H]65)C2)C1 | 1.19 µM (active) and 2.98 µM (active) | –
8 | O=C(OCc1ccccc1)c1ccc(O)cc1 | inactive | –
9 | CCCOC(=O)c1cc(O)c(O)c(O)c1 | inactive | –
10 | c1ccc2cc3c(ccc4ccccc43)cc2c1 | inactive | –
11 | COc1ccc(COC(C)=O)cc1 | inactive | –
12 | C=CS(=O)(=O)O | inactive | –
13 | OCCN1CCNCC1 | inactive | –
14 | CC(C)(O)CCC(C)(C)O | inactive | –
15 | CCN(CC)C(=S)SSC(=S)N(CC)CC | 273 nM (active) and 157 nM (active) and 422 nM (active) | –
16 | CC(C)(C)NCC(O)COc1ccccc1OCC1CCCO1 (stereo not given) | inactive | –
17 | COC(=O)/C=C/c1ccccc1 | inactive | –
18 | CCC(=O)/C=C/C1C(C)=CCCC1(C)C (stereo not given) | inactive | –
19 | Cc1ccnc2c1NC(=O)c1cccnc1N2C1CC1 | inactive | –
20 | [Cl][In]([Cl])[Cl] | inactive | –

Row | SMILES | Potency | viability change, negative = cytotoxic
21 | O=C(O)Cn1cnnn1 | inactive | –
22 | CO[Si](OC)(OC)c1ccccc1 | inactive | –
23 | CCCCN(CCO)CCCC | inactive | –
24 | CC(=O)OCC1=C(C(=O)O)N2C(=O)[C@@H](NC(=O)Cc3cccs3)[C@H]2SC1 | inactive | –
25 | N[C@@H]1CONC1=O | inactive | –
26 | C=C(C)C(=O)O | inactive | –
27 | C=C(C)C1CC=C(C)C(OC(C)=O)C1 (stereo not given) | inactive | –
28 | CC(C)(c1ccccc1)c1ccc(Nc2ccc(C(C)(C)c3ccccc3)cc2)cc1 | inactive | –
29 | Oc1ccc(Cl)cc1Cc1cc(Cl)ccc1O | inactive | –
30 | CC(=O)CC(C)=O | inactive | –
31 | O=Nc1ccc(Nc2ccccc2)cc1 | inactive | –
32 | CCCCCCCCCCCCc1ccccc1O | inactive | –
33 | Oc1c(Cl)cc(Cl)cc1Sc1cc(Cl)cc(Cl)c1O | inactive | –
34 | CCC(C)(Oc1ccc(C2(c3ccc(OC(C)(CC)C(=O)O)cc3)CCCCC2)cc1)C(=O)O (stereo not given) | inactive | –
35 | CC(C)(C)c1cc(C(C)(C)C)c(O)c(C(C)(C)C)c1 | inactive | –
36 | Oc1c(Cl)cc(Cl)c(Cl)c1Cc1c(O)c(Cl)cc(Cl)c1Cl | 7.67 µM (active) | –
37 | Nc1cc(S(=O)(=O)O)cc2cc(S(=O)(=O)O)cc(O)c12 | inactive | –
38 | CCC[C@H](N[C@@H](C)C(=O)N1[C@H](C(=O)O)C[C@@H]2CCCC[C@@H]21)C(=O)OCC | inactive | –
39 | CCCCCCCCCCCCCCCCCl | – | -1.15% [at 19 µM]
40 | Cc1ccc(S(=O)(=O)Oc2ccc(N=Nc3ccc(-c4ccc(N=Nc5c(O)ccc6cc(S(=O)(=O)O)cc(S(=O)(=O)O)c56)c(C)c4)cc3C)cc2)cc1 | 27.4 µM (active) and 20 µM (active) | –
